This note sets out measurements from PubChem BioAssay (NCI).

Test systems include T-47D breast; BT-549 breast; MDA-MB-435 melanoma; SW-620 colon; MCF7 breast; HCT-116 colon; HCC-2998 colon; KM12 colon.
Experiment in all cases: NCI-60 one-dose screen, 48 h (100 = growth as untreated, 0 = no growth, -100 = all killed)
Details in all cases: 10 µM unless noted

About 83,000 compounds went through this panel and 20% of them were active in at least one assay; those are over-represented in the sample as a whole.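 Step 1: grow cells in 96-well plates. Step 2: add test compound at a single concentration. Step 3: incubate 48 h. Step 4: record percent growth.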 Values without a mark were called inactive. Calls of active or inactive are those of the source. Rule for the calls: active = growth percent below 10; inactive = the rest.

Regarding `Cc1cc(C)cc(Nc2cc(C)nc3nc(C(F)(F)F)nn23)c1`, the growth with T-47D breast was 29.5%; in the experiment with BT-549 breast it was 49%; in the experiment on MDA-MB-435 melanoma, 36.9%; in the experiment with SW-620 colon, 35.2%; in the experiment with MCF7 breast, -11.7% (active); in the experiment on HCT-116 colon, 19.2%. Besides, the growth in the experiment on HCC-2998 colon was 40.2%; with KM12 colon, 25.7%.
With `O=C(CCCCCCc1nc2ccc(Br)cc2[nH]1)NO`, the growth was -32.3% (active) in the experiment on T-47D breast; 16.4% in the experiment with BT-549 breast; -10.5% (active) with MDA-MB-435 melanoma; -76.8% (active) in the experiment on SW-620 colon; 1.84% (active) in the experiment on MCF7 breast; -89.2% (active) in the experiment with HCT-116 colon. The figures for the growth in the experiment on HCC-2998 colon and in the experiment on KM12 colon were -51.7% (active) and -65.4% (active), respectively.
As for `O=C1c2ccccc2C(=O)c2c1oc1ccc3ccccc3c21`, the growth is 23.5% with T-47D breast; 70.2% in the experiment on BT-549 breast; 91.3% in the experiment with MDA-MB-435 melanoma; 91.6% with SW-620 colon; 21.8% with MCF7 breast; 62.2% in the experiment on HCT-116 colon. Besides, the growth is 99% in the experiment with HCC-2998 colon and 61.6% in the experiment with KM12 colon.
For `OC(c1cc2c(Cl)cc(Cl)cc2c2cc(C(F)(F)F)ccc12)C1CCCCN1` (stereo not drawn), the growth with T-47D breast is -78.5% (active); in the experiment on BT-549 breast it was 50.4%; with MDA-MB-435 melanoma, -65.5% (active); in the experiment on SW-620 colon it was -74.4% (active); in the experiment with MCF7 breast, -75.7% (active); in the experiment with HCT-116 colon it was -85.9% (active). The growth in the experiment with HCC-2998 colon is -73.5% (active); with KM12 colon it was -84.6% (active).
On to `CNC(=O)c1ccccc1Sc1ccc2c(/C=C/c3ccccn3)n[nH]c2c1`, for which the growth in the experiment on T-47D breast is -12.4% (active); with BT-549 breast it was 16.2%; in the experiment on MDA-MB-435 melanoma it was 39%; with SW-620 colon, 17.8%; in the experiment on MCF7 breast, 35.2%; with HCT-116 colon, 29.9%. For the same compound, the growth in the experiment with HCC-2998 colon was 68.9%; in the experiment with KM12 colon it was 17.2%.
Turning to `Cc1nc2n[nH]c(N)c2nc1C`, the growth with T-47D breast is 101%; in the experiment with BT-549 breast, 118%; in the experiment on MDA-MB-435 melanoma, 107%; in the experiment with SW-620 colon, 108%; with MCF7 breast, 94.8%; in the experiment on HCT-116 colon, 109%. Further, the growth with HCC-2998 colon was 103%; in the experiment with KM12 colon, 106%.
Consider `O=C(Cn1nncc1CN1C(=O)CSC1=O)Nc1ccc(F)cc1`, for which the growth in the experiment with T-47D breast was 97.8%; with BT-549 breast it was 98.8%; in the experiment on MDA-MB-435 melanoma it was 100%; with SW-620 colon, 98.8%; in the experiment with MCF7 breast, 94.6%; in the experiment on HCT-116 colon it was 101%. Besides, the growth is 96.2% in the experiment with HCC-2998 colon and 106% in the experiment with KM12 colon.
`C=CCn1c(C)nc2cc(Nc3nc(N4CCCC4)nc4nc[nH]c34)ccc21`: the growth is 45% in the experiment on T-47D breast; -33.6% (active) with BT-549 breast; 9.16% (active) in the experiment with MDA-MB-435 melanoma; 40.8% with SW-620 colon; 73.5% with MCF7 breast; -40.2% (active) with HCT-116 colon. Further, the growth with HCC-2998 colon was 76.4%; with KM12 colon it was 13.1%.
As to `Cc1ccc(NC(=O)c2[nH]c(SCCN(C)C)nc2-c2ccc(F)cc2)cc1Nc1ccc2ncn(C)c(=O)c2c1`, the growth is 76.8% in the experiment with T-47D breast; 85.2% in the experiment on BT-549 breast; 44.6% in the experiment with MDA-MB-435 melanoma; 51.8% with SW-620 colon; 70% in the experiment with MCF7 breast; 21% in the experiment with HCT-116 colon. Also, the growth is 49.9% in the experiment on HCC-2998 colon and 49.6% in the experiment with KM12 colon.
As to `CC(COC(=O)c1ccccc1)N1CC2CCC(C1)O2` (stereo not drawn), the growth in the experiment with T-47D breast was 103%; with BT-549 breast it was 105%; in the experiment with MDA-MB-435 melanoma it was 98.1%; in the experiment with SW-620 colon, 97.6%; in the experiment with MCF7 breast, 102%; in the experiment with HCT-116 colon, 106%. Further, the growth in the experiment with HCC-2998 colon is 110%; in the experiment with KM12 colon, 109%.
Turning to `COc1ccc2[nH]c(O)c(/C=c3/ccc4c(c3)N=C(c3ccc(F)cc3)N=4)c2c1`, the growth in the experiment with T-47D breast is 28.3%; in the experiment with BT-549 breast, 26.7%; in the experiment on MDA-MB-435 melanoma, 57.8%; in the experiment with SW-620 colon, 41.3%; in the experiment with MCF7 breast it was 41.7%; in the experiment on HCT-116 colon, -22.6% (active). The growth in the experiment with HCC-2998 colon is 104%; in the experiment on KM12 colon it was 74.9%.
Take `COc1ccc(-c2nsc3c2NC(=O)CC3c2cccc(F)c2)cc1` (stereo not drawn): the growth with T-47D breast is 33.7%; in the experiment with BT-549 breast it was 50.3%; in the experiment on MDA-MB-435 melanoma it was -34.1% (active); in the experiment on SW-620 colon it was 18%; in the experiment on MCF7 breast it was 26.4%; in the experiment on HCT-116 colon, 22.9%. Also, the growth is 78.5% in the experiment with HCC-2998 colon and 16.7% in the experiment on KM12 colon.
With `C#CCNC(=S)N/N=C(\C)c1ccccn1`, the growth is 24.1% in the experiment with T-47D breast; -2.53% (active) in the experiment on BT-549 breast; 33.1% in the experiment with MDA-MB-435 melanoma; 34.3% in the experiment on SW-620 colon; 4.54% (active) in the experiment on MCF7 breast; 1.22% (active) with HCT-116 colon. Besides, the growth in the experiment on HCC-2998 colon was 35.1%; in the experiment on KM12 colon, 23.5%.
On to `O=NN(CC(=O)NNc1ccccc1)CC(=O)NNc1ccccc1`, for which the growth in the experiment on T-47D breast was 46.6%; in the experiment with BT-549 breast it was 103%; in the experiment on MDA-MB-435 melanoma, 30.5%; in the experiment on SW-620 colon it was 31.1%; in the experiment with MCF7 breast, 69.5%; in the experiment with HCT-116 colon, 57%. Further, the growth in the experiment with HCC-2998 colon is 68.9%; with KM12 colon, 37.9%.
Consider `CCCCCCCCCC1=NC(C)(C)CN1C(C)(C)CO`, for which the growth is 153% in the experiment on T-47D breast; 105% with BT-549 breast; 110% in the experiment with MDA-MB-435 melanoma; 93.8% in the experiment with SW-620 colon; 95.3% with MCF7 breast; 69.3% in the experiment on HCT-116 colon. The growth in the experiment with HCC-2998 colon is 84.1%; in the experiment with KM12 colon, 97.6%.
In the case of `COc1cc(-c2csc(NC(=O)Nc3cccc(C(F)(F)F)c3)n2)cc(OC)c1OC`, the growth was 7.61% (active) in the experiment on T-47D breast; 43.8% in the experiment with BT-549 breast; 57.1% in the experiment on MDA-MB-435 melanoma; 74.3% in the experiment on SW-620 colon; 35.5% in the experiment with MCF7 breast; 46.9% in the experiment on HCT-116 colon. Further, the growth in the experiment with HCC-2998 colon is 81.1%; with KM12 colon, 34.5%.
